A selection: hits, their analogues and other compounds. The true share with any hit is near 4.6%.
tim23-1 inh – tim23-1 yeast growth inhibition. S. cerevisiae tim23-1 growth, BacTiter-Glo luminescence, 24 h. inhibition, % at 20 µM. 1.3% of 330,000 active;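 active = growth inhibition of the mutant yeast at or above 50%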;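 note: temperature-sensitive mutant grown at 25 °C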
tim10-1 inh – growth inhibitors of tim10-1 mutant yeast | inhibition, % at 20 µM | 2.2% of 330,000 active | S. cerevisiae tim10-1 ts strain growth, BacTiter-Glo, 24 h | AID 463190;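 active = inhibition of at least 40%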;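 note: mutant grown at 25 °C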
NALP3 yeast inh – blocks the NALP3 inflammasome reconstituted in yeast; Yeast reconstituted NLRP3/ASC/caspase-1, beta-gal luminescence, 24 h; inhibition, % at 10 µM; 0.39% of 330,000 active; AID 2825;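 active = inhibition of 50% or more; inactive = inhibition below 50%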
SKKanGAS inh – inhibitors of SKKanGAS S. pyogenes growth in kanamycin (SK-promoter or general growth effect); BacTiter-Glo, 6 h; inhibition, % at 7.5 µM; 1.3% of 300,000 active; AID 1662;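 active = mean replicate score, as percent of positive control median, at least 50; inconclusive = mean below 50 but one replicate at or above 50; inactive = mean and every replicate below 50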;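 note: strain carries kanamycin resistance gene driven by streptokinase promoter and grows in 40 µg/ml kanamycin; loss of luminescence reflects streptokinase promoter inhibition or plain growth inhibition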
TIM10 inh – growth inhibitors of TIM10 yeast strain; S. cerevisiae TIM10 strain growth, BacTiter-Glo luminescence, 24 h; inhibition, % at 10 µM; 1.4% of 330,000 active; AID 463195;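 active = inhibition of 40% or more at the single tested concentration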;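 note: wild-type TIM10 isogenic control strain grown at permissive 25 °C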
Hits are given with their value; 0 = inactive; ? = inconclusive; - = not tested or not shown.

SMILES | tim23-1 inh | tim10-1 inh | NALP3 yeast inh | SKKanGAS inh | TIM10 inh
Cc1cccc(NC(=O)c2cc(S(=O)(=O)N3CCCCC3)ccc2Cl)n1 | 0 | 0 | 0 | - | 0
Cc1cc(Oc2ccc(-c3ccccc3)cc2)nc(N2CCOCC2)n1 | 0 | 0 | 0 | 54 | 0
O=C1c2ccccc2C(=O)N1OS(=O)(=O)c1ccc(F)cc1 | - | - | - | 0 | -
CCOC(=O)[C@H]1[C@H]2COc3ccc(Cl)cc3[C@@H]2N2C(=O)c3cc(F)c(F)cc3NC(=O)[C@@]12C | 0 | 0 | 0 | - | 0
CCOC(=O)c1c(C)[nH]c(C(=O)C(C)OC(=O)c2cccc(OCc3c(C)noc3C)c2)c1C (configuration not stated) | 0 | 0 | 0 | 50.1 | 0
CN(C(=O)CSc1nc(-c2ccc(C(C)(C)C)cc2)c(C#N)c(=O)[nH]1)C1CCCCC1 | 0 | 0 | 0 | ? | 0
COc1cc(NC(=S)Nc2ccc(N(C)C(C)=O)cc2)cc(OC)c1 | 0 | 0 | 0 | 0 | 0
Clc1ccc2[nH]c3c(c2c1)CCc1cn[nH]c1-3 | 0 | 0 | 0 | 0 | 0
CC1(C)CCN2CCC(C)(C)c3c(O)ccc1c32 | 0 | 0 | 0 | 0 | 0
Cc1nn(-c2ccccc2)c(Cl)c1/C=N/NC(=O)c1ccc(NS(=O)(=O)c2cccs2)cc1 | 0 | 0 | 0 | 72 | 0
COc1ccc(/C=C/C(=O)NC(=S)NNC(=O)c2cnccn2)cc1 | 0 | 0 | 0 | 79.6 | 0
CC(C)(C)OC(=O)C[C@H]1C/C=C\C[C@H](CC(=O)N(CCO)Cc2ccccc2)C(=O)N2CCC[C@H]2COC1=O | 0 | 0 | 0 | - | 0
Oc1ccc(/C=N/NC(=S)Nc2cccnc2)cc1 | 0 | 0 | 0 | 0 | 0
CCN(Cc1ccncc1)C(=O)c1cc(COc2c(C)cccc2C)on1 | 0 | 0 | 0 | 0 | 0
CC(=O)c1cc(CC(=O)N2CCc3c([nH]c4ccccc34)C2c2ccccn2)cs1 (configuration not stated) | 0 | 0 | 0 | 0 | 0
O=C(Cc1ccc(Br)cc1)Nc1ccc(Cl)cc1 | 0 | 0 | 0 | 0 | 0
CCOc1ccc(N2C(N)=NC(N)=NC2(C)C)cc1 | 0 | 0 | 0 | 95 | 0
Cc1cc(OCC(=O)OCC(=O)Nc2cc(S(=O)(=O)N3CCOCC3)ccc2Cl)ccc1Cl | 0 | 0 | 0 | - | 0
CCc1ccc(/C=C2/SC(=S)N(CC(=O)Nc3nc4ccccc4s3)C2=O)cc1 | 0 | 0 | 0 | 79 | 0
CCOc1ccccc1CN1CCCC(C(=O)Nc2cccc(-n3cccn3)c2)C1 (configuration not stated) | 0 | 0 | 0 | 0 | 0
Clc1cccc(Cl)c1CSc1nnc(/C=C/c2ccccc2)o1 | 0 | 0 | 0 | 54 | 0
Cn1c(=O)c2sccc2n2c(CCCC(=O)N3CCN(c4ccccn4)CC3)nnc12 | 0 | 0 | 0 | 0 | 0
COc1ccc2oc(C(=O)OCC(=O)NC3(C#N)CCCC3)c(C)c2c1 | 0 | 0 | 0 | 53.2 | 0
C=C1CCC2C(C)(C)[C@H](O)CC[C@@]2(C)[C@@H]1COc1cc(=O)oc2ccccc12 (some centres not stated) | 0 | 0 | 0 | 0 | 0
COC(=O)[C@H](Cc1ccccc1)NC(=O)Cn1cnc(C(=O)Nc2ccc(C)c(C)c2)n1 | 0 | 0 | - | - | 0
SMILES | tim23-1 inh | tim10-1 inh | NALP3 yeast inh | SKKanGAS inh | TIM10 inh
O=C(Cn1nnc(-c2ccccc2)n1)N/N=C/c1cc([N+](=O)[O-])ccc1O | 0 | 0 | 0 | 101 | 0
CCCOc1ncnc2c1[nH]c1ccc(C)cc12 | 0 | 0 | 0 | 0 | 0
CCC(C)c1ccccc1NS(=O)(=O)c1cnn(CC)c1 (configuration not stated) | 0 | 0 | 0 | 53 | 0
CCc1cc2c(=O)c(-c3nc(C)cs3)coc2cc1O | 0 | 0 | 0 | 0 | 0
COC(=O)c1cccc(NC(=S)NCc2ccc(Cl)cc2)c1 | 0 | 0 | 0 | 62 | 0
Cc1cccc(NC(=O)c2ccc3c(c2)OCCO3)c1 | 0 | 0 | 0 | 0 | 0
COc1ccccc1NC(=O)Nc1nc(CC(=O)Nc2cc(F)ccc2F)cs1 | 0 | 0 | 0 | 82 | 0
Nc1ccc(O)c2ccccc12 | 0 | 0 | 0 | 0 | 0
CC(C)[C@H](NC(=O)c1ccc(Cl)cc1)C(=O)OCC(=O)N1CCN(c2ccccc2)CC1 | 0 | 0 | 0 | - | 0
CCOc1cccc2sc(Nc3nc4ccc(NC(C)=O)cc4s3)nc12 | 0 | 0 | 0 | 71.5 | 0
S=c1[nH]nc(-c2cc(-c3ccccc3)n[nH]2)n1/N=C/c1ccc(Br)s1 | 0 | 0 | 0 | 60 | 0
O=C(Nc1ccccc1O)c1ccccc1O | 0 | 0 | 0 | 0 | 0
Nc1nc(CN2CCN(c3ccc(F)cc3)CC2)nc(N2CCCc3ccccc32)n1 | 0 | 0 | 0 | 84 | 0
c1ccc(Nc2nc(N3CCCCC3)nc(N3CCCCC3)n2)cc1 | 0 | 0 | 0 | 84.4 | 0
COc1ccc(-c2sc3cc4c(cc3c2-c2ccc(OCCN3CCCCC3)cc2)OCO4)cc1 | 0 | 0 | - | - | 0
OCCNc1nc(Nc2cc(Cl)ccc2OC2CCCC2)nc(N2CCCC2)n1 | 0 | 0 | 0 | 68 | 0
O=C(COC(=O)CNC(=O)C1CCCCC1)Nc1ccc(Cl)cn1 | 0 | 0 | 0 | 0 | 0
CCc1ccc(C(=O)Nc2nc3ccccc3[nH]2)cc1 | 0 | 0 | 0 | 63 | 0
C/C(=N/Nc1nc(C)cc(C)n1)c1ccc(Br)cc1 | 0 | 0 | 0 | 0 | 0
COc1ccc(-c2nn(-c3ccccc3)cc2/C=C2/SC(=S)N(CCC(=O)O)C2=O)cc1 | 0 | 0 | 0 | 83.4 | 0
CCN(c1ccccc1)S(=O)(=O)c1cc(C(=O)Oc2ccc3c(C)cc(=O)oc3c2)ccc1C | 0 | 0 | 0 | 0 | 0
O=C(CC1CC2CCC1C2)Nc1nc(-c2ccccn2)cs1 (configuration not stated) | 0 | 0 | 0 | 76 | 0
COc1cc(OC)cc(C(=O)Nc2nc3ccccc3[nH]2)c1 | 0 | 0 | 0 | 59 | 0
COc1ccc(C(=O)N/N=C/c2cc(Br)ccc2O)cc1OC | 0 | 0 | 0 | 85.8 | 0
COc1ccc(C(=O)N2CCc3c([nH]c4ccccc34)C2C(F)(F)F)cc1 (configuration not stated) | 0 | 0 | 0 | 52 | 0
SMILES | tim23-1 inh | tim10-1 inh | NALP3 yeast inh | SKKanGAS inh | TIM10 inh
COc1cc(OC)cc(C(=O)Nc2nc(CC(=O)NCc3ccccc3OC)cs2)c1 | 0 | 0 | 0 | 62 | 0
O=C(/C=C/c1ccccc1)NC(NC(=S)Nc1cc(Cl)ccc1Cl)C(Cl)(Cl)Cl (configuration not stated) | 0 | 0 | 0 | 52 | 0
Cc1cc(Cn2ccnc2)c(C)c([N+](=O)[O-])c1Cn1ccnc1 | 0 | 0 | 0 | 0 | 0
C=CCn1c(O)c(N=NC(=S)Nc2ccc(OC)cc2)c2ccccc21 | - | - | - | 56 | -
CCOc1ccc2nc(N3CCCCCC3)sc2c1 | 0 | 0 | 0 | 0 | 0
O=C(OCc1ccccc1F)c1cc2ccccc2cc1O | 0 | 0 | 0 | 0 | 0
Cc1nnc(SCC2=C(C(=O)O)N3C(=O)C(NC(=O)Cn4nc(C(F)F)cc4C)C3SC2)s1 (configuration not stated) | 0 | 0 | 0 | 112 | 0
